Data on 39 compounds can be found in PubChem BioAssay (NCATS).

Results filed as inconclusive are left out. Entries that show only a call come without a potency. Activity calls are given as the source filed them. The call rests on the fitted dose curve; in most records, active means well fitted curve in the direction sought with a large enough effect; inconclusive means small, poorly fitted or top-dose-only effect, or another doubt; inactive means no such curve, though single readings can be large; an effect the other way counts as inactive or inconclusive.

The nature of the first experiment: Cell Viability - LYMP1-003 - Assay at 24 hr (AID 963). To be noted: LYMP1-003 lymphoblastoid cell viability; series mostly up to 92.2 µM. Put shortly:
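Cells seeded at 2500/well, 5 hr at 37 C; compounds added; 24 hr at 37 C; CellTiter-Glo added, 30 min room temperature; luminescence read. Decrease in ATP taken as cytotoxicity, AC50 from Hill modelling.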
In the case of `O=CNc1ccccc1`, the Potency entry was “inactive”.

As to `Cc1ccc(C#N)cc1`, the Potency result was “inactive”.

Consider `CC(C)C=O`, for which the Potency result was “inactive”.

In the case of `CN(C)c1cccc(O)c1`, the Potency result was “inactive”.

With `O=C(O)c1ccc(Cl)cc1Cl`, the Potency result was “inactive”.

Consider `CCCC(Cl)CCCC(Cl)CCC(Cl)CCC(Cl)CCC(Cl)CCCC(Cl)CCC` (configuration not stated), for which the Potency entry is “inactive”.

Take `CNC(=O)c1ccccc1`: the Potency result is “inactive”.

For `ClCCl`, the Potency result was “inactive”.

For `CC(C)(c1cc(Br)c(OCC(Br)CBr)c(Br)c1)c1cc(Br)c(OCC(Br)CBr)c(Br)c1` (configuration not stated), the Potency entry is “inactive”.

`CC(=O)Nc1ccc(N)cc1`: the Potency entry is “inactive”.

In the case of `Cc1ccccc1C(N)=O`, the Potency entry is “inactive”.

Regarding `CC(=O)C1(C)CC2=C(CCCC2(C)C)CC1C` (configuration not stated), the Potency result is “inactive”.

As to `CCCCN(CCO)CCCC`, the Potency result is “inactive”.

On to `OCCO`, for which the Potency entry was “inactive”.

In the case of `CC(=O)OC(C)=O`, the Potency result is “inactive”.

For `NS(=O)(=O)O`, the Potency entry is “inactive”.

With `Cc1ccc(C)c([N+](=O)[O-])c1`, the Potency result is “inactive”.

Consider `C=C(C)C(=O)OCCCCCCCCCC`, for which the Potency entry was “inactive”.

As to `COC(=O)CCCC(=O)OC`, the Potency result is “inactive”.

With `O=C(O)c1cc(Cl)cc(Cl)c1`, the Potency entry is “inactive”.

On to `CC/C=C1/OC(=O)c2ccccc21`, for which the Potency result is “inactive”.

Turning to `Cc1ccco1`, the Potency entry is “inactive”.

Consider `NCCCCCCN`, for which the Potency entry was “inactive”.

For `CCOC(C)(C)C`, the Potency entry is “inactive”.

With `COc1ccc(OC)cc1`, the Potency entry was “inactive”.

In the case of `Clc1cc(Cl)cc(Cl)c1`, the Potency entry is “inactive”.

Take `Cc1c(C(=O)O)cccc1[N+](=O)[O-]`: the Potency entry is “inactive”.

In the case of `CCCCCCCCCCCCC1CO1` (configuration not stated), the Potency result was “inactive”.

As to `COCCOC(=O)c1ccccc1C(=O)OCCOC`, the Potency result is “inactive”.

With `CCCCCCCCC`, the Potency entry is “inactive”.

The next experiment is described as follows: Cell Viability - LYMP1-003 - Assay at 40 hr (AID 964). Further: nearly all actives have a fitted effect of over 60% in size. The conditions noted are these: LYMP1-003 lymphoblastoid viability; series mostly up to 92.2 µM. The method, boiled down: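 Cells were seeded at 2500 per well and incubated 5 hr at 37 C. Compounds were added across a concentration series and left 40 hr at 37 C. CellTiter-Glo was added for 30 min at room temperature before luminescence reading.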
With `O=CNc1ccccc1`, the Potency entry is “inactive”.

On to `Cc1ccc(C#N)cc1`, for which the Potency entry was “inactive”.

`CCCCCCC=O`: the Potency entry is “inactive”.

`CN(C)c1cccc(O)c1`: the Potency entry was “inactive”.

In the case of `O=C(O)c1ccc(Cl)cc1Cl`, the Potency entry was “inactive”.

As to `CCCC(Cl)CCCC(Cl)CCC(Cl)CCC(Cl)CCC(Cl)CCCC(Cl)CCC` (configuration not stated), the Potency entry was “inactive”.

As for `ClCCl`, the Potency result was “inactive”.

For the compound `CC(=O)Nc1ccc(C)cc1`, the Potency result was “inactive”.

For the compound `CC(C)(c1cc(Br)c(OCC(Br)CBr)c(Br)c1)c1cc(Br)c(OCC(Br)CBr)c(Br)c1` (configuration not stated), the Potency result is “inactive”.

On to `CC(=O)Nc1ccc(N)cc1`, for which the Potency entry was “inactive”.

For `Cc1ccccc1C(N)=O`, the Potency entry is “inactive”.

`CC(=O)C1(C)CC2=C(CCCC2(C)C)CC1C` (configuration not stated): the Potency entry is “inactive”.

Take `CC(C=O)Cc1ccc(C(C)(C)C)cc1` (configuration not stated): the Potency result was “inactive”.

Consider `CCCCN(CCO)CCCC`, for which the Potency result was “inactive”.

As for `CC(O)CC(C)O` (configuration not stated), the Potency result is “inactive”.

As for `CC(=O)OC(C)=O`, the Potency entry is “inactive”.

Regarding `NS(=O)(=O)O`, the Potency entry was “inactive”.

As to `CCOC(=O)C(C)C(C)=O` (configuration not stated), the Potency entry is “inactive”.

Take `Cc1ccc(C)c([N+](=O)[O-])c1`: the Potency result was “inactive”.

As for `C=C(C)C(=O)OCCCCCCCCCC`, the Potency entry was “inactive”.

In the case of `COC(=O)CCCC(=O)OC`, the Potency result is “inactive”.

Consider `c1ccc(Nc2ccccc2)cc1`, for which the Potency result was “inactive”.

As for `CC/C=C1/OC(=O)c2ccccc21`, the Potency result is “inactive”.

`Cc1ccco1`: the Potency result is “inactive”.

As for `NCCCCCCN`, the Potency result was “inactive”.

Consider `CCOC(C)(C)C`, for which the Potency entry was “inactive”.

Regarding `O=C(O)c1cccc(Cl)c1Cl`, the Potency result is “inactive”.

As for `COc1ccc(OC)cc1`, the Potency result is “inactive”.

For `Clc1cc(Cl)cc(Cl)c1`, the Potency entry is “inactive”.

For `Cc1c(C(=O)O)cccc1[N+](=O)[O-]`, the Potency entry was “inactive”.

Regarding `CCCCCCCCCCCCC1CO1` (configuration not stated), the Potency entry was “inactive”.

Consider `COCCOC(=O)c1ccccc1C(=O)OCCOC`, for which the Potency entry was “inactive”.

Turning to `CCCCCCCCC`, the Potency result is “inactive”.

A further experiment can be described thus: Cell Viability - LYMP2-003 (AID 965).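 Further: cells exposed to compounds for 24 h before reading; nearly all actives have a fitted effect of over 50% in size.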 The conditions noted are these: LYMP2-003 lymphoblastoid cell viability; series mostly up to 92.2 µM. Put shortly: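 CellTiter-Glo luminescence (cellular ATP) after 24 h compound exposure at 37 C in complete medium; 2500 cells/well, 5 h settling beforehand. Concentration-response fitted to standard Hill equation for AC50. Tetraoctylammonium bromide served as positive control.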
Turning to `O=CNc1ccccc1`, the Potency result is “inactive”.

With `Cc1ccc(C#N)cc1`, the Potency result was “inactive”.

Consider `CC(C)C=O`, for which the Potency entry was “inactive”.

With `CCCCCCC=O`, the Potency result is “inactive”.

Regarding `CN(C)c1cccc(O)c1`, the Potency result was “inactive”.

With `O=C(O)c1ccc(Cl)cc1Cl`, the Potency result was “inactive”.

Turning to `CCCC(Cl)CCCC(Cl)CCC(Cl)CCC(Cl)CCC(Cl)CCCC(Cl)CCC` (configuration not stated), the Potency entry was “inactive”.

For the compound `CNC(=O)c1ccccc1`, the Potency entry was “inactive”.

For `ClCCl`, the Potency entry was “inactive”.

`CC(=O)Nc1ccc(C)cc1`: the Potency result is “inactive”.

For `CC(C)(c1cc(Br)c(OCC(Br)CBr)c(Br)c1)c1cc(Br)c(OCC(Br)CBr)c(Br)c1` (configuration not stated), the Potency entry is “inactive”.

For the compound `CC(=O)Nc1ccc(N)cc1`, the Potency entry was “inactive”.

Take `Cc1ccccc1C(N)=O`: the Potency entry was “inactive”.

For `CC(=O)C1(C)CC2=C(CCCC2(C)C)CC1C` (configuration not stated), the Potency result is “inactive”.

Take `CC(C=O)Cc1ccc(C(C)(C)C)cc1` (configuration not stated): the Potency entry was “inactive”.

In the case of `CCCCN(CCO)CCCC`, the Potency result is “inactive”.

In the case of `CC(O)CC(C)O` (configuration not stated), the Potency result is “inactive”.

With `OCCO`, the Potency entry is “inactive”.

With `CC(=O)OC(C)=O`, the Potency result was “inactive”.

As for `NS(=O)(=O)O`, the Potency result was “inactive”.

With `CCOC(=O)C(C)C(C)=O` (configuration not stated), the Potency result was “inactive”.

Consider `Cc1ccc(C)c([N+](=O)[O-])c1`, for which the Potency result is “inactive”.

On to `C=C(C)C(=O)OCCCCCCCCCC`, for which the Potency result is “inactive”.

For the compound `COC(=O)CCCC(=O)OC`, the Potency entry was “inactive”.

Regarding `c1ccc(Nc2ccccc2)cc1`, the Potency entry was “inactive”.

Turning to `O=C(O)c1cc(Cl)cc(Cl)c1`, the Potency entry is “inactive”.

Consider `CC/C=C1/OC(=O)c2ccccc21`, for which the Potency result was “inactive”.

Take `Cc1ccco1`: the Potency entry is “inactive”.

On to `NCCCCCCN`, for which the Potency result is “inactive”.

`BrC/C=C/CBr`: the Potency entry was “inactive”.

As for `CC(=C/C=C/C(C)=C/C=C/C=C(C)/C=C/C=C(C)/C=C/C(=O)O)/C=C/C(=O)O`, the Potency result was “inactive”.

Turning to `CCOC(C)(C)C`, the Potency entry was “inactive”.

For `O=C(O)c1cccc(Cl)c1Cl`, the Potency entry was “inactive”.

With `COc1ccc(OC)cc1`, the Potency entry is “inactive”.

Regarding `Clc1cc(Cl)cc(Cl)c1`, the Potency entry was “inactive”.

With `Cc1c(C(=O)O)cccc1[N+](=O)[O-]`, the Potency entry was “inactive”.

Turning to `CCCCCCCCCCCCC1CO1` (configuration not stated), the Potency result was “inactive”.

In the case of `COCCOC(=O)c1ccccc1C(=O)OCCOC`, the Potency result was “inactive”.

Take `CCCCCCCCC`: the Potency entry was “inactive”.
